Experimental data published in PubChem BioAssay (NCI).
The panel holds about 83,000 compounds, 20% with a hit somewhere; the sample as a whole holds those more often.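 Method: cells in 96-well plates; compound added at one concentration; 48 h incubation; percent growth measured; values under 10 scored active.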 Calls of active or inactive are those of the source.

Experiments:
Assay in all cases: NCI-60 one-dose screen, 48 h (100 = growth as untreated, 0 = no growth, -100 = all killed)
Conditions in all cases: 10 µM unless noted
T-47D breast = tested on: T-47D breast
BT-549 breast = tested on: BT-549 breast
MDA-MB-435 melanoma = tested on: MDA-MB-435 melanoma
SW-620 colon = tested on: SW-620 colon
MCF7 breast = tested on: MCF7 breast
HCT-116 colon = tested on: HCT-116 colon
HCC-2998 colon = tested on: HCC-2998 colon
KM12 colon = tested on: KM12 colon

Measured: growth

CC(=O)c1cc(C(=O)c2ccc3c(c2)Sc2ccccc2N3)c2cc(C)ccn12
active: BT-549 breast -13.9% | MDA-MB-435 melanoma -19.7% | HCT-116 colon -23.6%
inactive: T-47D breast 61.7% | SW-620 colon 22.4% | MCF7 breast 10.8% | HCC-2998 colon 23.2%

COc1cc(Cn2c(-c3nonc3N)nc3ccccc32)ccc1C
inactive: T-47D breast 37.2% | BT-549 breast 66.9% | SW-620 colon 31.2% | MCF7 breast 20.7% | HCT-116 colon 20.3% | HCC-2998 colon 23.5%
active: MDA-MB-435 melanoma -30.6%

O=C(Nc1ccc(F)c(Cl)c1)c1n[nH]c(=O)c2ccccc12
inactive: T-47D breast 81.1% | BT-549 breast 132% | MDA-MB-435 melanoma 93.2% | SW-620 colon 107% | MCF7 breast 60.6% | HCT-116 colon 101% | HCC-2998 colon 103%

CCCCCCOc1ccc(C2(Cl)c3ccccc3N(C)c3ccccc32)cc1
active: MDA-MB-435 melanoma -23.5% | SW-620 colon 7.18% | MCF7 breast 0.626%
inactive: T-47D breast 44.2% | BT-549 breast 86.5% | HCT-116 colon 16.1% | HCC-2998 colon 59.8%

COc1cc(NC(=O)c2cc3ccccc3nc2Nc2ccc(F)cc2)cc(OC)c1OC
inactive: T-47D breast 22.1% | BT-549 breast 30.7% | MDA-MB-435 melanoma 27% | SW-620 colon 54.4% | MCF7 breast 24.2% | HCT-116 colon 35.8% | HCC-2998 colon 65.9%

c1cc(-c2ccc3c(c2)OCO3)n2nccc2n1
inactive: T-47D breast 88.2% | BT-549 breast 101% | MDA-MB-435 melanoma 98.2% | SW-620 colon 105% | MCF7 breast 89.9% | HCT-116 colon 102% | HCC-2998 colon 86.9%

CCN(CC)CCCNc1nc(C)cc(Nc2ccc3nc(C)cc(N)c3c2)n1
inactive: T-47D breast 92.2% | BT-549 breast 84.9% | MDA-MB-435 melanoma 103% | SW-620 colon 117% | MCF7 breast 92.8% | HCT-116 colon 93% | HCC-2998 colon 97.6%

COc1ccc(NC(=O)c2cc3ccccc3nc2Nc2cc(OC)c(OC)c(OC)c2)cc1
inactive: T-47D breast 27.1% | BT-549 breast 52.8% | MDA-MB-435 melanoma 63.9% | SW-620 colon 75.1% | MCF7 breast 39.4% | HCT-116 colon 48.2% | HCC-2998 colon 89%

CC(=O)Nc1nc(C(=O)N2N=C(C)/C(=C/c3ccc(Cl)cc3)C2=O)cs1
inactive: T-47D breast 95.6% | BT-549 breast 97.4% | MDA-MB-435 melanoma 112% | SW-620 colon 109% | MCF7 breast 94.4% | HCT-116 colon 99.9% | HCC-2998 colon 104%

O=C(COc1ccccc1)N1N=C(c2ccc(Cl)cc2)CC1c1c[nH]c2ccccc12 (stereo not given)
inactive: T-47D breast 51.4% | BT-549 breast 71.3% | MDA-MB-435 melanoma 93.8% | SW-620 colon 54.5% | MCF7 breast 39.7% | HCT-116 colon 68.5% | HCC-2998 colon 103%

Clc1cccc(Cl)c1Cn1c(-c2cncs2)nc2ccccc21
inactive: T-47D breast 64.5% | BT-549 breast 85.1% | MDA-MB-435 melanoma 44.5% | SW-620 colon 94% | MCF7 breast 92.3% | HCT-116 colon 78.8% | HCC-2998 colon 82.6%

CC[C@]1(O)C[C@@H]2CN(Cc3c([nH]c4ccccc34)[C@@](C(=O)OC)(c3cc4c(cc3OC)N(C)[C@H]3[C@@](O)(C(=O)OC)[C@H](OC(C)=O)[C@]5(CC)[C@@H]6C[C@@H]6CN6CC[C@]43[C@@H]65)C2)C1
active: BT-549 breast -23.1% | MDA-MB-435 melanoma -40% | HCT-116 colon 2.43% | HCC-2998 colon 7.42%
inactive: T-47D breast 83.3% | SW-620 colon 20.6% | MCF7 breast 14.8%

NC(=O)NNC(=O)c1ccccc1
inactive: T-47D breast 111% | BT-549 breast 107% | MDA-MB-435 melanoma 105% | SW-620 colon 108% | MCF7 breast 100% | HCT-116 colon 99.7% | HCC-2998 colon 107%

O=C(O)C(=Cc1c2ccccc2cc2ccccc12)C(=O)O
inactive: T-47D breast 90.5% | BT-549 breast 105% | MDA-MB-435 melanoma 109% | SW-620 colon 105% | MCF7 breast 97.5% | HCT-116 colon 97.7% | HCC-2998 colon 100% | KM12 colon 109%

COc1cc2nc(Cl)nc(NCCO)c2cc1OC
inactive: T-47D breast 101% | BT-549 breast 112% | MDA-MB-435 melanoma 106% | SW-620 colon 104% | MCF7 breast 100% | HCT-116 colon 113% | HCC-2998 colon 102%

COc1cc(-c2csc(NC(=O)Nc3ccc(Cl)cc3Cl)n2)cc(OC)c1OC
inactive: T-47D breast 26.6% | BT-549 breast 38.3% | SW-620 colon 28.8% | MCF7 breast 11.8% | HCT-116 colon 19.3% | HCC-2998 colon 60.1% | KM12 colon 24.6%
active: MDA-MB-435 melanoma -7.76%

COc1cc(NCCCN=C(N)NC(N)=NC(C)C)c2ncccc2c1
inactive: BT-549 breast 65.1% | MDA-MB-435 melanoma 96.9% | SW-620 colon 86.6% | HCT-116 colon 17.3% | HCC-2998 colon 55.8% | KM12 colon 30.6%
active: T-47D breast -2.75% | MCF7 breast -52.9%

O=[N+]([O-])c1cc(S(=O)(=O)OCC2CO2)ccc1Cl (stereo not given)
inactive: T-47D breast 77.1% | BT-549 breast 91.3% | MDA-MB-435 melanoma 97.7% | SW-620 colon 41.2% | MCF7 breast 75.5% | HCT-116 colon 54% | HCC-2998 colon 107%

Cc1sc(N=Nc2ccc(N(C)C)cc2)[n+]([O-])c1C
inactive: T-47D breast 95.4% | BT-549 breast 94.3% | MDA-MB-435 melanoma 101% | SW-620 colon 99.3% | MCF7 breast 79.9% | HCT-116 colon 112% | HCC-2998 colon 112%

Cc1ccnc2nc(C(=O)OCC(=O)Nc3ccc(-c4ccccc4)cc3)nn12
inactive: T-47D breast 111% | BT-549 breast 96.3% | MDA-MB-435 melanoma 107% | SW-620 colon 109% | MCF7 breast 105% | HCT-116 colon 96% | HCC-2998 colon 105%

CCSc1nnc(NC(=O)Cc2ccc(Cl)cc2)s1
inactive: T-47D breast 96.2% | BT-549 breast 109% | MDA-MB-435 melanoma 98.9% | SW-620 colon 109% | MCF7 breast 101% | HCT-116 colon 105% | HCC-2998 colon 84.9%

CC(C)(C)c1ccc(S(=O)(=O)Oc2ccc3c4c(c(=O)oc3c2)CCCCC4)cc1
inactive: T-47D breast 45.9% | BT-549 breast 46.6% | MDA-MB-435 melanoma 11.9% | SW-620 colon 55.2% | MCF7 breast 32.3% | HCT-116 colon 36.6% | HCC-2998 colon 74.5% | KM12 colon 55.1%

CCSc1nnc(Nc2ccc(C(C)C)cc2)s1
inactive: T-47D breast 78.7% | BT-549 breast 103% | MDA-MB-435 melanoma 86.7% | SW-620 colon 84.1% | MCF7 breast 95.2% | HCT-116 colon 72.3% | HCC-2998 colon 92.7%

O=C(c1ccccc1)C(Cl)C(Cl)c1ccccc1 (stereo not given)
active: T-47D breast -1.59% | SW-620 colon -41.3% | MCF7 breast 9.18% | HCT-116 colon 7.77%
inactive: BT-549 breast 96.5% | MDA-MB-435 melanoma 33.7% | HCC-2998 colon 98.1%

Cc1cc(C(=O)O)c(N)c(C)n1
inactive: T-47D breast 112% | BT-549 breast 106% | MDA-MB-435 melanoma 107% | SW-620 colon 106% | MCF7 breast 93.6% | HCT-116 colon 102%

CCCCCCCCCCC/C=C\C[C@H](O)C/C=C1/C(=O)C=C[C@@H]1C/C=C\CCCC(=O)OC
active: T-47D breast -8.92% | BT-549 breast -14.2% | MDA-MB-435 melanoma -14.5% | SW-620 colon 3.33% | HCT-116 colon -32% | HCC-2998 colon -46.5%
inactive: MCF7 breast 10.8%

Cc1cccc2cc(/C=C/C(=O)/C=C/c3ccc(Cl)cc3)c(=O)[nH]c12
active: BT-549 breast 7.28% | MDA-MB-435 melanoma -32.7% | SW-620 colon 8.48% | MCF7 breast 9.87% | HCT-116 colon -52.7%
inactive: T-47D breast 41.6%

Cc1nc(Nc2cccnc2)sc1C(=O)/C=C/c1ccc(Cl)cc1
inactive: T-47D breast 24.8% | BT-549 breast 15.2% | MCF7 breast 13.2% | HCT-116 colon 26.8% | HCC-2998 colon 84.8%
active: MDA-MB-435 melanoma 5.05% | SW-620 colon 6.92%

CN1CCN(CCCOc2ccc3nc(Nc4ccc(C(F)(F)F)c(Cl)c4)ccc3c2)CC1
inactive: T-47D breast 39.9% | BT-549 breast 80.9%
active: MDA-MB-435 melanoma -74.9% | SW-620 colon -70.4% | MCF7 breast -69.5% | HCT-116 colon 0.975%

COc1ccc(/C=C2\CCCC3=C2NC(C)=NC3c2ccc(OC)c(OC)c2)cc1OC (stereo not given)
inactive: T-47D breast 11.2% | MCF7 breast 26.3%
active: BT-549 breast -16.1% | MDA-MB-435 melanoma 1.49% | SW-620 colon -28.8% | HCT-116 colon -95.7% | HCC-2998 colon -47.8%

Cc1ccc(C(=O)c2sc3nc4c(cc3c2N)CCCC4)c(C)c1
active: MDA-MB-435 melanoma -44.5%
inactive: T-47D breast 35.4% | BT-549 breast 55.8% | SW-620 colon 30.3% | MCF7 breast 21% | HCT-116 colon 25.3%

CCn1c(=O)c2c(=O)c3c4c(oc3oc2c2ccccc21)C(=O)c1ccccc1C4=O
inactive: BT-549 breast 85.1% | MDA-MB-435 melanoma 95.9% | SW-620 colon 73.5% | MCF7 breast 61.9% | HCT-116 colon 34.6% | HCC-2998 colon 101%
active: T-47D breast -9.96%

Nc1c(C(=O)Nc2cccc(C(F)(F)F)c2)sc2nc3c(cc12)CCCCCC3
inactive: BT-549 breast 59.6% | MDA-MB-435 melanoma 31% | SW-620 colon 46% | MCF7 breast 20.4% | HCC-2998 colon 37.1%
active: T-47D breast -7% | HCT-116 colon -18.1%

CC1Cc2c(N(C)C)ncnc2N(C)c2ccc(O)cc21 (stereo not given)
inactive: T-47D breast 89.7% | BT-549 breast 88.8% | SW-620 colon 63.5% | MCF7 breast 73.9% | HCT-116 colon 79.6% | HCC-2998 colon 88.8%
active: MDA-MB-435 melanoma 8.93%

CCCS(=O)(=O)c1nc(NC2CC2)cc(-c2ccc3c(ccn3C3CC(C)(C)NC(C)(C)C3)c2)n1
active: T-47D breast -74.3% | BT-549 breast -35.7% | SW-620 colon -61.6% | MCF7 breast -80.5% | HCT-116 colon -78.2% | HCC-2998 colon 1.29%
inactive: MDA-MB-435 melanoma 11.5%
